{"source": "PubChem BioAssay (NCI)", "note": "About 79,000 compounds went through this panel and 15% of them were active in at least one assay; those are over-represented in the sample as a whole. Active and inactive are the calls of the source. Rule as the data show it: active = growth inhibition above about 70%; inactive = the rest.", "data": [{"experiment": "NCI Yeast Anticancer Drug Screen. Data for the rad50 strain (AID 155);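 also: 0% = growth of vehicle-only cultures of the same strain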", "details": "S. cerevisiae rad50 strain growth inhibition; at 50.0 µM; stronger effect = higher value", "description": "Growth inhibition of yeast strains with defined genetic alterations is measured as a screen for potential anti-cancer activity. Selected strains with alterations in DNA damage repair or cell cycle control were exposed to compounds and growth inhibition was measured relative to vehicle treated controls. The strain used in this assay is rad50", "values": [{"smiles": "CCOC(=O)C1(C)OC1c1ccc([N+](=O)[O-])cc1", "note": "(stereo not given)", "growth inhibition": "-16.3% (inactive)"}, {"smiles": "COC(=O)c1ccc2c(c1)nnn2C(C)=O", "growth inhibition": "-9.55% (inactive)"}, {"smiles": "CC(C)c1ccc(C(=O)OCC2CCCO2)cc1", "note": "(stereo not given)", "growth inhibition": "7.95% (inactive)"}, {"smiles": "COc1cc2c(cc1O)C(=O)CCC(C(=O)O)=C2", "growth inhibition": "14.2% (inactive)"}, {"smiles": "c1ccc(C(Sc2ncnc3nc[nH]c23)c2ccccc2)cc1", "growth inhibition": "15% (inactive)"}, {"smiles": "CC(O)CN(CC(C)O)S(=O)(=O)c1ccc(N)cc1", "note": "(stereo not given)", "growth inhibition": "-9.15% (inactive)"}, {"smiles": "N#CCc1ccccc1-c1ccccc1", "growth inhibition": "2.45% (inactive)"}, {"smiles": "CC(=O)NC1CC(C)(C)NC(C)(C)C1", "growth inhibition": "-18.6% (inactive)"}, {"smiles": "COc1ccc(C(c2ccc(N(Cc3ccccc3)Cc3ccccc3)cc2NC(C)=O)c2ccc(N(Cc3ccccc3)Cc3ccccc3)cc2NC(C)=O)cc1OC", "growth inhibition": "5.75% (inactive)"}, {"smiles": "Cc1[nH]c(=S)[nH]c(=O)c1CCC(C)C", "growth inhibition": "9.5% (inactive)"}, {"smiles": "CN(Cc1cnc2nc(N)nc(N)c2n1)c1ccc(C(=O)NC(CCC(=O)NC(CCC(=O)O)C(=O)O)C(=O)O)cc1", "note": "(stereo not given)", "growth inhibition": "34.7% (inactive)"}, {"smiles": "Cc1cc(CO)c(O)c(CN(CC(=O)O)CC(=O)O)c1", "growth inhibition": "20.2% (inactive)"}, {"smiles": "CCCCS(=O)(=O)CCCCCCl", "growth inhibition": "1.55% (inactive)"}, {"smiles": "COC(=O)n1oc2c(Br)cc(Br)cc2c1=O", "growth inhibition": "-4.15% (inactive)"}, {"smiles": "COc1cccc(CCNC(=O)Cc2ccccc2CCO)c1", "growth inhibition": "-5.8% (inactive)"}, {"smiles": "CCCCCCOC(=O)CCBr", "growth inhibition": "5% (inactive)"}, {"smiles": "O=C(O)C1CCCN1Cc1ccc2c(c1)OCO2", "note": "(stereo not given)", "growth inhibition": "-5.1% (inactive)"}, {"smiles": "N#Cc1cnsc1", "growth inhibition": "-4.15% (inactive)"}, {"smiles": "CCCCCCCCCC(=O)N/N=C\\c1cccc2ccccc12", "growth inhibition": "0.15% (inactive)"}, {"smiles": "CCCCCCCCCCCC(=O)OCC", "growth inhibition": "26.8% (inactive)"}, {"smiles": "c1ccc2scnc2c1", "growth inhibition": "21.2% (inactive)"}, {"smiles": "COc1c(NC(=O)Nc2ccc(SC)cc2)cccc1[N+](=O)[O-]", "growth inhibition": "2.35% (inactive)"}, {"smiles": "CC1CC(c2ccccc2)S(=O)(=O)O1", "note": "(stereo not given)", "growth inhibition": "-5.9% (inactive)"}, {"smiles": "CCOC(=O)N1CN(C(=O)OCC)CN(C(=O)OCC)C1", "growth inhibition": "15.7% (inactive)"}, {"smiles": "CCOC(=O)NCS(=O)(=O)N1CCOCC1", "growth inhibition": "25.6% (inactive)"}, {"smiles": "COC(=O)CCCc1c[nH]c2ccccc12", "growth inhibition": "7.2% (inactive)"}, {"smiles": "COc1ccc(-c2nc(SCc3ccc(Cl)cc3)[nH]c(=O)c2CCO)cc1", "growth inhibition": "32.3% (inactive)"}, {"smiles": "COc1ccc(Cl)cc1NC(=O)c1ccc(C(=O)Nc2cc(Cl)ccc2OC)cc1", "growth inhibition": "-5.85% (inactive)"}, {"smiles": "NNC(=O)/C(=C/c1cccc([N+](=O)[O-])c1)NC(=O)c1ccccc1", "growth inhibition": "-41.4% (inactive)"}, {"smiles": "CCOc1ccccc1C=Nc1cc(C(C)C)c(O)cc1C", "growth inhibition": "-10.2% (inactive)"}, {"smiles": "C=CCSc1ccc(Cl)cc1[N+](=O)[O-]", "growth inhibition": "18.8% (inactive)"}, {"smiles": "COc1ccc(Cl)cc1Cl", "growth inhibition": "6.8% (inactive)"}, {"smiles": "C[Si](C)(/C(=C/COCc1ccccc1)CCOC1CCCCO1)c1ccccc1", "note": "(stereo not given)", "growth inhibition": "-5.4% (inactive)"}, {"smiles": "CCCCCCCCCCCCCCCC(=O)O[C@@H]1[C@@H](C)[C@@]2(O)[C@@H](C=C(CO)C[C@]3(O)C(=O)C(C)=C[C@@H]23)[C@H]2[C@]1(OC(C)=O)[C@]2(C)CO", "growth inhibition": "14.8% (inactive)"}, {"smiles": "OC1C(O)C2OC(c3ccccc3)OC2C2OC(c3ccccc3)OC12", "note": "(stereo not given)", "growth inhibition": "7.1% (inactive)"}, {"smiles": "O=S(=O)(O)SCC1=NCCN1", "growth inhibition": "17.9% (inactive)"}, {"smiles": "CC(=O)Nc1ccc2c(c1)Cc1c(F)cc(F)cc1-2", "growth inhibition": "35.9% (inactive)"}, {"smiles": "CC(O)(COS(=O)(=O)c1ccccc1)c1ccccc1", "note": "(stereo not given)", "growth inhibition": "-8.1% (inactive)"}, {"smiles": "N#C/C(=C\\c1ccc(F)cc1)C(=O)O", "growth inhibition": "13.2% (inactive)"}, {"smiles": "COc1cc(O)c2c(=O)c(O)c(-c3ccc(O)c(O)c3)oc2c1", "growth inhibition": "3.15% (inactive)"}]}]}
